Assay outcomes deposited in PubChem BioAssay by National Center for Advancing Translational Sciences (NCATS).
Cruzain inh noDet: inhibitors of Trypanosoma cruzi cruzain without detergent | P25779 | purified cruzain, Z-FR-AMC fluorescence, no detergent | Potency, µM, for inactives: max response, negative = inhibition, most hits filed as inhibitors | 2.3% of 200,000 active;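 also: plate controls were enzyme without inhibitor for no effect and buffer without enzyme for full effect; nearly all actives have a fitted effect of over 40% in size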
Target sequence (P25779 123-467 limits assumed): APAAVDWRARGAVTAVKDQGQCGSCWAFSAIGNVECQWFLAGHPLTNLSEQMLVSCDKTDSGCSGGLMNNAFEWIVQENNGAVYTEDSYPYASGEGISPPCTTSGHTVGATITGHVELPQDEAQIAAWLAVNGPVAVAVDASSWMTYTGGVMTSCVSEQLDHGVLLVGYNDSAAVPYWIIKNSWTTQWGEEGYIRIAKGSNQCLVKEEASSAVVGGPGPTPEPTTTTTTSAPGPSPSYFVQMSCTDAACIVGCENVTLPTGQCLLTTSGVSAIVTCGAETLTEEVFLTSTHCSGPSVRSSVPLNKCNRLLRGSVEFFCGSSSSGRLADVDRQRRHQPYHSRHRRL
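Detergent-free condition (0.00005% Triton X-100) in acetate buffer pH 5.5 with DTT. 1.5 nM enzyme and compound were pre-mixed 15 min, then 2 uM Z-FR-AMC substrate added; reaction progress from fluorescence change between first and third reads (60 s).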
Cruzain inh Det: cruzain (T. cruzi) inhibition with detergent | P25779 | purified cruzain, Z-FR-AMC fluorescence, 0.01% Triton | Potency, µM, inactives show max response, negative = inhibition, hits mostly inhibitors | 0.43% of 200,000 active | AID 1478;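 also: plate controls were neutral wells for no effect and buffer without enzyme for full effect; nearly all actives have a fitted effect of over 40% in size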
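Cruzain (1.5 nM) preincubated 15 min at RT with compound in 100 mM sodium acetate pH 5.5, 5 mM DTT, 0.01% Triton X-100. Reaction started with 2 uM Z-FR-AMC; AMC fluorescence (ex 360/em 450 nm) change over 60 s gave rate.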
* hit, by the source's call; ? = inconclusive. Hits are enriched below; roughly 2.4% of the tested compounds scored in any of these assays. Calls follow the shape of the dose curve; as a rule, active = well fitted curve in the direction sought with a large enough effect; inconclusive = small, poorly fitted or top-dose-only effect, or another doubt; inactive = no such curve, though single readings can be large; an effect the other way counts as inactive or inconclusive. Potency is read from the fitted curve at half-maximal effect.

SMILES	Cruzain inh noDet	Cruzain inh Det
O=C(CNc1cccc2ccccc12)N/N=C/c1ccc([N+](=O)[O-])cc1	4%	-3%
Cc1ccc2nc(SCC(=O)NCc3ccco3)c(C#N)cc2c1	25µM*	2%
O=C(Nc1ccc(O)c(-c2nc3ccccc3s2)c1)C1=COCCO1	2%	-6%
O=C(Nc1nnc(SCc2ccc(F)cc2)s1)c1ccco1	-17%	1%
N#Cc1ccc(-c2ccc(Cl)cc2)nc1SCC(=O)c1cccc(Cl)c1	10µM*	2%
O=[N+]([O-])c1ccc(Nc2nc(N/N=C\c3ccc4c(c3)OCO4)nc(N3CCCCC3)n2)cc1	7.9µM*	5%
Cc1ccccc1CS(=O)(=O)c1nnc([C@H](CC(C)C)NC(=O)OC(C)(C)C)o1	25µM*	13µM*
O=C(NCc1cccc(Br)c1)C1CCCCN1S(=O)(=O)c1ccc(F)cc1 (stereo not drawn)	-3%	-5%
COc1ccc(OCC(=O)N(C)Cc2ccccc2)cc1	0%	4%
O=C(O)CSc1ccc(N=C=S)cc1	5%	2%
COC(=O)[C@@]1(Cc2ccc(OC)cc2)[C@H]2c3cc(C(=O)N(C)C)n(CCc4c[nH]c5ccc(O)cc45)c3C[C@H]2CN1C(=O)c1ccccc1	?	-3%
COc1ccccc1[C@H]1C(c2cccc(Cl)c2)=NN(c2ccccc2)[C@@H]1CO	?	0%
O=C(Nc1cccc(C(=O)N2CCN(c3cccc(Cl)c3)CC2)c1)c1nsc2ccccc12	?	-1%
COc1ccc(-c2cc(-c3ccccc3)nc(SCC(=O)Nc3ccccc3C)c2C#N)cc1	-6%	-1%
Cc1ccc(C)c(N2CCN(C(=O)c3cc4c(=O)n(Cc5ccco5)ccc4nc3C)CC2)c1	?	-8%
Cc1cc(C)cc(NS(=O)(=O)c2ccc(-c3cc(C)no3)cc2)c1	-1%	-12%
Cc1ccc2c(=O)cc(C(=O)Nc3ccc(S(=O)(=O)N4CCCCCC4)cc3)oc2c1	5%	-1%
FC(F)(F)c1nc2ccc(SSc3ccc4nc(C(F)(F)F)[nH]c4c3)cc2[nH]1	-5%	-2%
NC(=[SH+])N=N/C=C1/C=CC=CN1.O=S(=O)(O)O.[Fe]	3%	-2%
CCC1CN(C(=O)C2CCN(S(=O)(=O)c3c(C)noc3/C=C/c3ccccc3F)CC2)c2cc(C)ccc2O1 (stereo not drawn)	?	-4%
Cc1n[nH]c(=S)n1/N=C/c1ccc(OCc2ccc(Cl)cc2Cl)cc1	-14%	-2%
COc1ccc(-n2c(=O)c3ccccc3n(Cc3ccc(F)cc3Cl)c2=O)cc1OC	-4%	-2%
CCOC(=O)N1[C@@H]2C=C(C)[C@@H]2[C@@H]2[C@@H](C)C(=O)N21	13µM*	13µM*
CCN(CC)S(=O)(=O)c1cccc(NC(=O)C2SC(=Nc3ccc(C)cc3C)C(C(=O)NC(C)COC)=C2N)c1 (stereo not drawn)	-11%	1%
Cc1cccc(CCn2c(=O)c3ccccc3n(Cc3cccc(F)c3)c2=O)c1	3%	0%
SMILES	Cruzain inh noDet	Cruzain inh Det
CCc1ccc(-c2csc(NC(=O)Oc3ccccc3)n2)cc1	13µM*	0%
C[C@@]1(C(NC(=O)Cc2ccccc2)c2ccc(-c3ccccc3)cc2)C[C@H]1C1CCCCC1 (stereo partly drawn)	3%	4%
O=C(CSc1ccc2nc(-c3ccccc3)cn2n1)Nc1cccc(F)c1	16%	-5%
O=C(CCC1N=C2c3ccccc3N=C(SCc3ccc(Cl)cc3)N2C1=O)NC1CCCCC1 (stereo not drawn)	0%	-4%
Cc1ccccc1Nc1nc(-c2sc(NC(=O)c3ccccc3)nc2C)cs1	13µM*	-5%
O=C(NCc1ccccc1)C(=O)Nc1c2c(nn1-c1ccc(F)cc1)CSC2	20µM*	-1%
COc1cc(Nc2nc(SCC(=O)c3ccc(Cl)c(Cl)c3)nc3ccccc23)cc(OC)c1	6.3µM*	1%
COc1ccccc1NS(=O)(=O)c1cccc(C(=O)N/N=C/c2c(C)nn(-c3ccccc3)c2N2CCCC2)c1	-13%	-4%
Cc1ccc2c(c1)c1c3n2CCN(C(=O)c2cccc(C(F)(F)F)c2)C3CCC1 (stereo not drawn)	0.63µM*	-5%
NC(=S)NNC(N)=S	5%	2%
COC(=O)C1=C(C)N=c2s/c(=C/c3cccs3)c(=O)n2C1c1cccs1 (stereo not drawn)	-19%	0%
CCOc1ccccc1Nc1nc(-c2sc(NC(=O)c3ccccc3)nc2C)cs1	13µM*	-4%
O=C(N/N=C/C(Br)=C/c1ccccc1)c1n[nH]c2c1CCC2	16µM*	-7%
O=C(Nc1ccc(-c2cn3ccccc3n2)cc1)c1ccc(Cl)cc1	13µM*	-3%
O=C1OCCN1C(=O)[C@H]1[C@H](c2ccc(Cl)cc2)C(c2ccc(F)cc2)=NN1c1ccccc1	?	3%
COc1ccc(NC(=O)CSc2nc(O)cc(=O)n2C)cc1	16µM*	-25%
NC(=S)N/N=C/C=C/c1ccccc1	16µM*	25µM*
C=C(C)Cn1c(SCC)nc2ccccc2c1=O	-4%	-6%
